# Experimental data as given in PubChem BioAssay (NCI).
# The panel holds about 83,000 compounds, 20% with a hit somewhere; the sample as a whole holds those more often.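 Growth was measured after 48 h exposure to one concentration of compound in 96-well plates. Values under 10 count as active.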 A number with no mark means an inactive call. Calls of active or inactive are those of the source.
# System: CAKI-1 renal
# Assay: NCI-60 one-dose screen, 48 h (100 = growth as untreated, 0 = no growth, -100 = all killed)
# Conditions: 10 µM unless noted
row,Structure (SMILES),growth
1,Cc1ccc(NC(=O)Nc2ccc(-c3cccnc3)cc2N2CCC(CO)CC2)cc1,42.2%
2,CCCCCCCCCCCCCCCCN=C(CC(=O)O)C(=O)O,104%
3,COc1ccc(CCN2CCCN3C2=Nc2ccccc2S3(=O)=O)cc1,46.5%
4,Cc1nnc(Nc2ccc(NC(=O)Nc3ccc(Cl)cc3)cc2)c2ccccc12,33.9%
5,CCCCCCCCCCSc1ncnc2nc[nH]c12,69.4%
6,C=C(C[C@](O)(C(=O)/C=C/c1ccc(Cl)cc1)C(=O)OC)c1ccccc1,68.5%
7,CC(=O)NC1(C(=O)O)CCCC1,111%
8,CCOC(=O)c1cc(-c2cccnc2)nc2c(Cl)cc(Cl)cc12,105%
9,CN1C(=O)/C(=C/c2nc(-c3cccc(F)c3)n3ccccc23)c2ccccc21,68%
10,O=C1C(=O)c2ccc(Br)cc2-c2cc(Br)ccc21,58.1%
11,CCN1CCN(c2cc(-c3cn[nH]c3-c3cc(C)cc(OC)c3)nc(-c3cccnc3)n2)CC1,73.7%
12,ClC1=C(Cl)C(Cl)=C(Cl)C1=C/C=C/c1ccccc1,-4.48% (active)
13,O=C(CN1CCCCC1)Sc1nnc2sc3ccccc3n12,86.2%
14,CN1CCN(Cc2ccc(NC(=O)c3[nH]ncc3Nc3ccnc4ccnn34)cc2)CC1,75.4%
15,c1cnc2ccc3ncccc3c2c1,90.3%
16,O=C(Nc1ccc(Cl)cc1)Nc1ccc(Oc2nncc3ccccc23)cc1,18.7%
17,CCCCCCCC/C=C/CCCCCCCC1=NC(C)(C)CN1CCO,59.5%
18,CN(CC(=O)N(Cc1ccc(C2CCCCC2)cc1)c1ccc(C(=O)O)cc1)S(=O)(=O)c1c(F)c(F)c(F)c(F)c1F,89.9%
19,CCN(CC)CCCNCCCNc1cc(OC)cc2cccnc12,97.6%
